Reference: PubChem BioAssay AID743285 (National Center for Advancing Translational Sciences (NCATS), 2014)
Screen size: about 1,100 compounds; fewer than 10 were called active. Only a sample is shown. Values without a mark were called inactive. The call rests on the fitted dose curve; in most records, active means well fitted curve in the direction sought with a large enough effect; inconclusive means small, poorly fitted or top-dose-only effect, or another doubt; inactive means no such curve, though single readings can be large or run the other way.

Test: qHTS for Inhibitors of PI5P4K: ADP-Glo counter assay
Conditions: ADP-Glo detection counter-screen, luciferase luminescence, no enzyme; series mostly up to 76.9 µM; activity change, negative = inhibition: at the top concentration
Text: In addition to finding PI5P, we discovered the type II phosphatidylinositol 5-phosphate 4-kinase (PI5P4K) family (alpha, beta, gamma isoforms) that catalyze the conversion of PI5P to PI(4,5)P2. Alternatively, PI(4,5)P2 can also be synthesized through phosphatidylinositol-4-phosphate (PI4P) by the type I phosphatidylinositol 4-phosphate 5-kinases (PI4P5K). These PI5P4K enzymes therefore represent one way by which cells can regulate endogenous PI5P levels and play important roles in insulin signaling and in stress responses. […] A qHTS PI5P4K-alpha ADP-Glo assay was developed to identify specific modulators of human PI5P4K, phosphatidylinositol-5-phosphate 4-kinase (Type II PIPK). This assay was screened against the MLSMR containing ~400,000 small molecules (PubChem AID 652105). To confirm that the hits were not interacting with the detection enzyme system, a 1536-well counterscreen against the ADP-Glo kit (Promega) was utilized, as described in Davis et al., 2013 [1]. For this assay, an ATP/ADP mix of 80% ATP and 20% ADP was used to mimic the PI5P4K-alpha enzyme reaction. […] Therefore, true inhibitors of PI5P4K-alpha should have no activity in this assay. Davis et al., PLoS One. 2013;8(1):e54127. NIH Chemical Genomics Center [NCGC] NIH Molecular Libraries Probe Centers Network [MLPCN] MLPCN Grant: MH096575 Assay Submitter (PI): Atsuo Sasaki, Beth Israel Deaconess Medical Center
Two micoliter of assay buffer (0.038 M HEPES pH 7.4, 0.28 mM EGTA, 0.1% CHAPS, 7.5% DMSO) was dispensed into Greiner white solid bottom 1536-well assay plates. Compounds were then transferred via Kalypsys pin tool equipped with 1536-pin array (10 nL slotted pins, V&P Scientific, San Diego, CA). Next, 1 uL of ATP / ADP mix (4 uM ATP / 1 uM ADP final concentrations in 20 mM HEPES pH 7.4, 60 mM MgCl2, and 0.1% CHAPS) was added for a total reaction volume of 3 uL. The plates were incubated at room temperature for 60 minutes. To detect the activity, 2 uL of ADP-Glo reagent 1 was added to each well followed by 45 min room temperature incubation. Then, 4 uL of ADP-Glo reagent 2 was added to each well and the plates were incubated further for 30 min at room temperature. Finally, luminescence signal was detected using the PerkinElmer ViewLux plate reader (30 sec exposure). The data was normalized to control wells with 20% ADP / 80% ATP and wells with 100% ATP.
On the % scale 0 is the no-effect control and ±100 the full control effect.

| SMILES | activity change, negative = inhibition [%] |
| --- | --- |
| Cc1cnc(NC(=O)CSc2c(Cl)cccc2Cl)s1 | -1.84 |
| Cc1cc(=O)n2[nH]c(-c3sccc3-n3c(C)ccc3C)cc2n1 | -6.46 |
| O=C(Cc1cccs1)N(CC1CCCO1)C1(C(=O)NC2CCCCC2)CCCCC1 (stereo not given) | -3.41 |
| CCOC(=O)C1Nc2ccc(C(F)(F)F)cc2C2C=CCC12 (stereo not given) | 4.47 |
| O=C1CC(c2ccccc2)=NN1c1ccc([N+](=O)[O-])cc1 | -4.44 |
| CC(=O)N1c2ccc(S(=O)(=O)NCCC(=O)N(C)C3CCCCC3)cc2CC1C (stereo not given) | -6.51 |
| O=C(COc1ccc(-n2cnnn2)cc1)Nc1ccccc1Cl | -3.16 |
| Cc1cccnc1NC(=O)CSc1nnc(COc2ccc(C(C)C)cc2)n1C | 0.783 |
| O=C(Nc1ccc(S(=O)(=O)Nc2nccs2)cc1)c1cc(-c2ccncc2)nc2ccccc12 | 1.58 |
| Cc1csc(=O)n1CCC(=O)OCC(=O)Nc1ccc(N2CCOCC2)cc1 | 1.61 |
| CCC(c1nnnn1Cc1ccco1)N(CCc1ccccc1)Cc1cc2ccc(OC)cc2[nH]c1=O (stereo not given) | 4.11 |
| Cc1ccc(C(c2nnnn2CS(=O)(=O)c2ccc(C)cc2)N2CCC(C)CC2)cc1 (stereo not given) | 4.38 |
| COc1cccc2c(C)c(C(=O)O)[nH]c12 | -4.76 |
| CC(CNC(=O)c1ccc(Br)o1)NC(=O)c1ccc(Br)o1 (stereo not given) | -11 |
| Cc1ccc(Cc2c(-c3ccco3)nc3ccc(Cl)cn23)cc1 | -6.35 |
| OCCNc1nc(Nc2ccc(Cl)c(Cl)c2)nc2ccccc12 | -2.85 |
| O=C(c1cc(-c2ccco2)nc2ccccc12)N(Cc1nnc(-c2ccc(Cl)cc2)o1)C1CC1 | 3.35 |
| O=C(c1cc2c(s1)CCC2)N1CCN(c2ccccc2)CC1 | 0.844 |
| O=C(c1cccnc1)N(c1cc2sc(=O)oc2c2ccccc12)S(=O)(=O)c1ccccc1 | -0.127 |
| COc1ccc(C(=O)N2CCC(C(=O)Nc3ccc(C)cc3)CC2)cc1 | 0.698 |
| COc1ccc(OCCCC(=O)Nc2nnc(C3CCCO3)s2)cc1 (stereo not given) | -0.361 |
| Cc1cc(NC(=O)Nc2ccccc2[N+](=O)[O-])no1 | 4.52 |
| O=c1oc2cc(O)ccc2cc1-c1ccc(F)cc1 | -12.4 |

| SMILES | activity change, negative = inhibition [%] |
| --- | --- |
| COCCNC(=O)Nc1ccc2nc(-c3ccco3)c(-c3ccco3)nc2c1 | -14.7 |
| COc1ccc(S(=O)(=O)/N=C2\C=C(NS(=O)(=O)c3ccccc3)C(=O)c3ccccc32)cc1 | -15.5 |
| COc1ccc(CCCc2nnc(SCc3nc4ccccc4c(=O)[nH]3)n2C)cc1 | -7.05 |
| CCOC(=O)c1cc2c(=O)[nH]c(C(Cl)(Cl)Cl)nc2o1 | 2.4 |
| OCCCNc1nccc(-c2cc(Nc3cccc(Cl)c3)ncn2)n1 | -9.65 |
| O=S(=O)(Nc1ccc2cn[nH]c2c1)c1ccccc1 | 4.71 |
| COc1cccc(C(=O)Nc2nc3ccc(S(C)(=O)=O)cc3s2)c1 | 1.96 |
| O=c1[nH]c2ccccc2n2c(-c3ccccc3)nnc12 | -11.3 |
| O=C(Cn1cnc2c(OCc3ccccc3)ncnc21)NCc1nc2ccccc2[nH]1 | 0.0717 |
| O=C(Nc1nc(-c2ccncc2)cs1)C1COc2ccccc2O1 (stereo not given) | -2.71 |
| COc1cc(=O)[nH]c(=O)n1C(=O)Cc1ccccc1 | -8.78 |
| COc1ccc(-c2cc(C(=O)Nc3ccccc3O)c3ccccc3n2)cc1 | -3.69 |
| Cc1cccc(C)c1NC(=O)C(c1ccc(C(F)(F)F)cc1)n1c(=O)c(-c2ccco2)nc2ccccc21 (stereo not given) | -3.23 |
| O=C(NC1CCCCC1)C(c1cc2ccccc2o1)n1c(=O)c(-c2ccco2)nc2ccccc21 (stereo not given) | -1.4 |
| COc1ccc(C(CNC(=O)c2ccc(OCc3cscn3)cc2)N2CCCC2)cc1 (stereo not given) | -7.47 |
| Cc1cc2nc(-c3ccco3)c(Cc3cccc(F)c3)n2c(C)c1Br | -11.4 |
| O=C(CCNS(=O)(=O)c1ccc(Br)s1)NCc1ccccc1Cl | -7.75 |
| C[C@H](NC(=O)c1nc[nH]c1C(=O)N[C@@H](C)C(=O)OC(C)(C)C)C(=O)OC(C)(C)C | 1.4 |
| CC(Oc1ccc(F)cc1)C(=O)N1CCN(c2ncccn2)CC1 (stereo not given) | -2.05 |
| Cn1c(SCC(=O)Nc2ccc(Cl)cc2)nc(O)cc1=O | 4.32 |
| Cc1ccc(Cn2c(C)nc3c(c2=O)c2nc4ccccc4nc2n3Cc2ccco2)cc1 | 3.85 |
| O=C(COC(=O)c1ccccc1O)NCc1ccco1 | -6.69 |
